From PubChem BioAssay AID493244 (The Scripps Research Institute Molecular Screening Center, 2011)
“And” between values parts separate entries of the source, which are not always exact repeats. Equal entries are not always repeated. In all, about 340,000 compounds went through this assay and about 390 (0.11%) were called active.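 The calls were made as follows: active = inhibition above the mean inhibition of all tested compounds plus 3 SD (cut at about 17% in these data); inactive = the rest.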 The list comes from a sample in which actives are over-represented; it also holds similar structures and randomly drawn compounds.

Each compound was assayed against Troponin I, cardiac muscle (Homo sapiens) + Troponin T, cardiac muscle (Homo sapiens) + Troponin C, slow skeletal and cardiac muscles (Homo sapiens) (UniProt P19429+P45379+P63316) (assay: calcium desensitizers of cardiac thin filaments – biochemical, IANBD-TnC fluorescence, EC70 calcium, primary screen (AID 493244;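 also: assay run at fixed EC70 calcium of 1.6 mM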)). Details: IANBD-labeled cardiac RTF, Ca2+ fluorescence; at 7.15 µM; active compounds read high.

| Compound | inhibition |
| --- | --- |
| Cc1ccc(NC(=O)NC2CCCCC2)cc1S(=O)(=O)N1CCOCC1 | 21.9% (active) |
| CCN1C(=O)/C(=C2\SC(N3CCCCC3)=NC2=O)c2ccccc21 | -0.1% (inactive) |
| COc1ccc(NC(=O)CCC(=O)Nc2nnc(C3CCCCC3)s2)cc1 | -6.36% (inactive) |
| CCCCn1c(=O)c(C(C)=O)c(O)c2ccccc21 | 18.1% (active) |
| O=C(N[C@@H]1C/C=C\C[C@@H](CC(=O)N(CCO)Cc2ccccc2)C(=O)N[C@H](Cc2ccccc2)COC1=O)OCC1c2ccccc2-c2ccccc21 | -7.62% (inactive) |
| CCOC(=O)c1nnn2c1nc(N1CCN(c3ccccc3)CC1)c1ccccc12 | -5.69% (inactive) |
| Cc1c(CCOC(=O)CC23CC4CC(CC(C)(C4)C2)C3)sc[n+]1Cc1ccc([N+](=O)[O-])cc1 | -12.4% (inactive) and -2.7% (inactive) |
| Cc1cccc(-c2c(NC(=O)c3ccco3)oc3ccc(Cl)cc3c2=O)c1 | -4.74% (inactive) |
| C[N+](C)(C)CCNC(=O)c1cc[n+](Cc2ccccc2)c(/C=N/O)c1 | 0.25% (inactive) |
| CNC(=O)COc1ccc(S(=O)(=O)Nc2ccccc2)cc1 | -0.29% (inactive) |
| CCCCSc1nnc2c(n1)OC=Nc1ccccc1-2 | -2.01% (inactive) |
| Cc1ccc2c(c1)N(CC(=O)N1CCCC(C)C1)C(=O)CO2 (stereo not given) | -10.6% (inactive) |
| NC(=O)C1(N2CCCCC2)CCN(C(=O)c2ccc(C#Cc3ccccc3)o2)CC1 | -7.6% (inactive) |
| Cc1cc(C)cc(N(CC(=O)NC2CCCC2)C(=O)CCC(=O)Nc2cc(C)on2)c1 | -4.35% (inactive) |
| CSc1ncnc2c1ncn2CC(=O)C1CCC2C3CCC4=CC(=O)CCC4(C)C3CCC12C (stereo not given) | -3.91% (inactive) |
| CCOc1ccc(-n2c(SC(C)C(=O)OC)nc3c(c2=O)SCC3)cc1 (stereo not given) | -6.85% (inactive) |
| CCS(=O)(=O)c1ccc(-c2cccc(NC(=O)c3ccc(Br)o3)c2)nn1 | 9.7% (inactive) |
| COc1ccc(NC(=O)C2COc3ccccc3O2)cc1 (stereo not given) | 1.47% (inactive) |
| O=C(Nc1ccc2c(c1)CCC2)c1cccc(S(=O)(=O)Nc2ccccc2Cl)c1 | 3.16% (inactive) |
| COc1cc(OC)c2c(c1)OC(=O)CC2c1cc(OC)c(OC)c(OC)c1 (stereo not given) | -1.64% (inactive) |
| Cn1c(N)cc(=O)n(C)c1=S | 1.39% (inactive) |
| CCOC(=O)N1CCN(Cc2nc3cc(NC(=O)CC)ccc3n2CC)CC1 | -8.27% (inactive) |
| CCCCOc1ccc(N(CC(=O)NCC2CCCO2)C(=O)CCC(=O)Nc2cc(C)ccn2)cc1 (stereo not given) | -5.97% (inactive) |

| Compound | inhibition |
| --- | --- |
| Cc1ccccc1N(C(=O)Cc1cccs1)C(C(=O)NC1CCCCC1)c1cn(C)nc1C (stereo not given) | -6.48% (inactive) |
| COc1ccc2oc(N)nc2c1 | 1.17% (inactive) |
| O=C(c1ccco1)N1CCN(C(=S)Nc2cc(F)cc(F)c2)CC1 | -7.48% (inactive) |
| CC1CCCC(NC(=O)COC(=O)[C@@H]2CC(O)CN2S(=O)(=O)c2ccc3c(c2)OCCO3)C1C (stereo not given in full) | 20.7% (active) |
| N#CC1(Nc2ccc(-c3ccc(Cl)cc3)cc2)CCCC1 | -2.12% (inactive) |
| Cc1cc(C(=O)Nc2ccc(C)c(S(=O)(=O)N3CCOCC3)c2)c2ccccc2n1 | 5.27% (inactive) |
| COc1cccc(NC(=S)C(C#N)=C2N(C)c3ccccc3N2C)c1 | -5.1% (inactive) |
| C/C(=N\NC(=O)COc1ccc(C)cc1[N+](=O)[O-])c1ccc2c(c1)OCCO2 | -7.39% (inactive) |
| N=c1n(Cc2ccc(Cl)cc2)c2ccccc2n1CC(O)c1ccco1 (stereo not given) | -16.9% (inactive) |
| Cc1ccc(NC(=O)C2CCC(C(C)(C)C)CC2)cc1S(=O)(=O)N1CCOCC1 (stereo not given) | -8.96% (inactive) |
| Cc1ccc2c(c1)N(CC(=O)N1CCC(O)CC1)C(=O)CO2 | 6.2% (inactive) |
| Cc1cc2oc(=O)cc(-c3ccccc3)c2c(C)c1-c1ccc(OC(F)(F)F)cc1 | -2.33% (inactive) |
| Cn1c2c(c(=O)n(C)c1=O)C(c1ccc(O)cc1)Nc1ccccc1O2 (stereo not given) | 3.38% (inactive) |
| CC(=O)C1C(c2ccc(Cl)cc2)c2c(n[nH]c2C)CC1(C)O (stereo not given) | -5.53% (inactive) |
| CCn1c(SCc2cc(=O)n3ccsc3n2)nc2ccccc21 | -0.11% (inactive) |
| O=C1C=C(c2ccc(Cl)cc2)C(=O)N1Nc1ccccc1 | -3.83% (inactive) |
| Cc1ccc(CN2CCNC(=O)C2CC(=O)NCc2csc(C(C)C)n2)cc1 (stereo not given) | -0.36% (inactive) |
| CCCCn1c(N)c(N(CC(C)C)C(=O)c2cccc(S(=O)(=O)N3CC(C)OC(C)C3)c2)c(=O)[nH]c1=O (stereo not given) | -3.78% (inactive) |
| CCCCC(NC(=O)c1cccc(Br)c1)C(=O)O (stereo not given) | -10.9% (inactive) |
| COc1ccccc1-c1n[nH]c2c1[C@H](C)CC[C@H]2C(C)C | -2.28% (inactive) |
| Cc1cc(C)cc(OCC(=O)NNC(=O)CCN2C(=O)c3ccccc3C2=O)c1 | -1.71% (inactive) |
| COc1cc(C(=O)Nn2c(O)c(C3=c4ccccc4=NC3=O)sc2=S)ccc1O | -0.38% (inactive) |
| Cc1ccc(-c2c[n+](=O)c3c(n2[O-])CCC3)cc1 | -7.98% (inactive) |

| Compound | inhibition |
| --- | --- |
| CCCCN(C(=O)CSCc1ccc(C)cc1)c1c(N)n(Cc2ccccc2)c(=O)[nH]c1=O | -2.92% (inactive) |
| COc1ccccc1C(=O)N1CCNC(=O)C1CC(=O)Nc1ccc(Cl)cc1 (stereo not given) | 1.41% (inactive) |
| O=C(O)c1cccc(S(=O)(=O)Nc2ccc(O)cc2Sc2nc3ccccc3s2)c1 | 20.3% (active) |
| O=C(Nc1ccc(Br)cc1F)C1CC(=O)N(C2CCCCC2)C1 (stereo not given) | -4.05% (inactive) |
| O=C(/C(=N\O)n1cncn1)c1ccc(Br)cc1Br | -6.03% (inactive) |
| COC(=O)C1(C)NC(c2ccccc2OC)C2C(=O)N(c3ccccc3)C(=O)C21 (stereo not given) | -1.37% (inactive) |
| C=CCC(CC=C)(C(N)=O)c1ccccc1 | -6.01% (inactive) |
| O=C(NCc1ccccc1Cl)C1CCC(CNc2c(N3CCCCC3)c(=O)c2=O)CC1 (stereo not given) | -11.6% (inactive) |
| COc1ccc(-n2c(C)cc(C(=O)CN3C(=O)NC4(CCc5ccccc54)C3=O)c2C)cc1 (stereo not given) | -0.58% (inactive) |
| O=S(=O)(Nc1ccc2nc(N3CCOCC3)sc2c1)c1ccccc1 | -15.4% (inactive) |
| Cc1cc(OCc2ccc(C(=O)Nc3ccc(C(=O)O)cc3)o2)ccc1Cl | 2% (inactive) |
| COc1cccc(-n2c(=S)sc3c(=O)n(-c4ccccc4OC)c(SCC4OCCO4)nc32)c1 | -13.4% (inactive) |
| O=C1Nc2c(Br)cc(Br)cc2C1(O)N1CCOCC1 (stereo not given) | -1.44% (inactive) |
| CC(=O)Nc1nc(N(C)C)nc(N(C)C)n1 | 2.09% (inactive) |
| CCN(CC)C(=O)[C@H]1CC(CC(=O)NCc2ccco2)C(=O)N2CCc3c([nH]c4ccccc34)[C@]12C (stereo not given in full) | -0.12% (inactive) |
| CCN(CC)S(=O)(=O)c1ccc(N2CCOCC2)c(NC(=O)C2CSC3(C)CCC(=O)N23)c1 (stereo not given) | -5.18% (inactive) |
| O=C(c1cccc(F)c1)N1CCN(c2ccc([N+](=O)[O-])c3cccnc23)CC1 | 12.4% (inactive) |
| CCC(NC(=O)c1cc(COc2ccc(F)c(F)c2)on1)c1ccncc1 (stereo not given) | -0.88% (inactive) |
| CCn1c(O)c(N=NC2=NC(=O)CS2)c2cc(C)ccc21 | 3.93% (inactive) |
| Cc1cccc(N(C(=O)Cc2cccs2)C(C(=O)NC2CCCC2)c2ccsc2)c1 (stereo not given) | 18.7% (active) |
| COc1ccc(C(C#N)(CC(=O)O)c2cnccn2)cc1OC (stereo not given) | 2.97% (inactive) |
| COc1ccc(NS(=O)(=O)c2cc(NC(=O)COc3ccccc3F)ccc2OC)cc1 | -0.92% (inactive) |
| O=C(Nc1cccnc1)c1cc2cc(Br)ccc2oc1=O | 3.93% (inactive) |

| Compound | inhibition |
| --- | --- |
| COc1ccc(C(CNC(=O)c2cc(S(=O)(=O)Nc3cccc(C)c3)ccc2C)N2CCCC2)cc1 (stereo not given) | -1.95% (inactive) |
| Cc1ccc(NC(=O)C(C)OC(=O)C2CC3CCCC(C2)C3=O)cc1S(=O)(=O)N1CCOCC1 (stereo not given) | -1.77% (inactive) |
| Cc1csc(/N=C/N(C)C)c1C#N | 5.98% (inactive) |
| C/C(=N/NC(=O)c1ccncc1)c1ccc2c(c1)OCO2 | -5.5% (inactive) |
| CC(Sc1nnc(COc2ccccc2)n1-c1ccccc1)C(=O)O (stereo not given) | 2% (inactive) |
| Cc1cc(NC(=O)CCC(=O)N(CC(=O)NCC2CCCO2)c2ccccc2C)no1 (stereo not given) | -4.7% (inactive) |
| O=C(O[C@@H]1[C@H](Cc2ccccc2)NS(=O)(=O)[C@H]2C[C@@H]3C=C[C@]12O3)c1ccccc1Br | -4.49% (inactive) |
| Cc1nc2cc(S(=O)(=O)C(F)(F)F)ccc2s1 | 0.85% (inactive) |
| CN(CC1CCCO1)S(=O)(=O)c1ccc(C(=O)Nc2ccc(F)cc2)cc1 (stereo not given) | 1.44% (inactive) |
| CCN(CC)CCNC(=O)c1ccc(NC(=O)c2c(F)cccc2Cl)cc1 | -3.23% (inactive) |
| O=C1N=C2SCCN2/C1=C\c1c(Cl)cccc1Cl | -0.73% (inactive) |
| CCCOc1ccc(N2C(=O)CC(N(CCc3ccc(S(N)(=O)=O)cc3)C(C)=O)C2=O)cc1 (stereo not given) | 11.4% (inactive) |
| Cc1nc2ccc(NC(=O)c3cccc(S(=O)(=O)N4CCOCC4)c3)cc2s1 | 7.38% (inactive) |
| CCC(C)CN1CCC(CO)(Cc2ccccc2Cl)CC1 (stereo not given) | 2.96% (inactive) |
| C/C(=N\NC(=O)C(N)=O)c1ccc2c(c1)OCCO2 | 17.1% (active) |
| O=C(COC(=O)c1ccccc1SCC(=O)NC1CCCCC1)NC1CCCCC1 | 1.46% (inactive) |
| C=CCC1(C(=O)N(C)Cc2ccccc2)CCN(C(=O)OC(C)(C)C)CC1 | -8.43% (inactive) |
| NS(=O)(=O)c1cccc(NC(=O)CC23CC4CC(CC(Br)(C4)C2)C3)c1 | -5.43% (inactive) |
| CC1(C)C/C(=N/Nc2ccc([N+](=O)[O-])cc2[N+](=O)[O-])C(C)(C)O1 | -8.69% (inactive) |
| O=S(=O)(Oc1ccccc1C(=S)N1CCOCC1)c1ccc(Cl)cc1 | 1.09% (inactive) |
| O=C(Nc1ccccc1)c1nnsc1S(=O)(=O)c1ccc(Cl)cc1 | -4.97% (inactive) |
